High-throughput results as filed in PubChem BioAssay.
Most compounds without a hit are left out; they make up all but 3% or so of the library.
Glyco luc inh – N-linked glycosylation inhibition. D54 ERlucT glycosylation luciferase reporter, 24 h; percent of 100 nM tunicamycin response. reporter increase, % at 12.5 µM. 0.23% of 360,000 active;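 active = mean luciferase reporter signal, scaled so untreated is 0 and the glycosylation-blocking control 100, at or above a set limit in every replicate; inconclusive = mean reaches the limit but not every replicate does; inactive = mean below the limit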;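 also: luciferase carries N-glycosylation sites so blocking glycosylation raises the light; 0% = median of neutral control wells and 100% = median of 100 nM tunicamycin wells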
PfHsp90 set2 – growth inhibition of yeast expressing Plasmodium Hsp90; inhibition, % at 9.4 µM; 0.32% of 310,000 active; S. cerevisiae expressing PfHsp90, BacTiter-Glo ATP, 48 h; yeast lacking PDR1 and PDR3 efflux regulators;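 active = every replicate shows inhibition above about 80%, whatever the replicate mean, limit read from the data; inconclusive = mean inhibition reaches the set limit but some replicate falls short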;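 also: 0% = DMSO neutral controls and 100% = 20 µM radicicol positive controls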
Vif inh – inhibitors of HIV Vif. HEK293T cells, Vif self-association by quenched fluorescence, imaging, 24 h. inhibition, % at 7.49 µM. 0.35% of 340,000 active; in the data active = inhibition above about 50%, passing the limit was not always enough; inconclusive = no clear call, values can overlap the other calls; inactive = below about 31%
Wnt act – activates Wnt/beta-catenin signaling in a reporter cell assay; activator, plate reader; activation, % at 9.35 µM; 1.2% of 300,000 active; in the data active = activation above about 30%, passing the limit was not always enough; inconclusive = no clear call, values can overlap the other calls;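 also: 0% = neutral control wells and 100% = positive control wells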
MITF TRPM1 HTS – increases MITF-driven TRPM1 promoter luciferase signal. SK-MEL-5 TRPM1-promoter luciferase, 24 h; % of positive control, neutral wells = 0. activation, % at 12.5 µM. 0.75% of 300,000 active. AID 588334;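 active = mean activation of at least 80% with every replicate also reaching 80%; inconclusive = mean reaches 80% but some replicate falls short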;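 also: 0% = neutral control wells and 100% = parthenolide positive control wells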
esBAF inh – inhibitors of esBAF chromatin remodeling in mouse ES cells | 2% of 350,000 active | AID 602393 | Bmi1-luciferase knock-in reporter, 24 h; 100% = twice the neutral-well signal | reporter increase, % at 12.5 µM; in the data active = activation above about 40%; inconclusive = no clear call, values can overlap the other calls;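 also: 0% = median of the plate's neutral control wells and 100% = double that signal; a rise in the Bmi1 reporter signal indicates esBAF inhibition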
* = called active by the depositor; ? = inconclusive; / = no result given.

SMILES | Glyco luc inh | PfHsp90 set2 | Vif inh | Wnt act | MITF TRPM1 HTS | esBAF inh
O=C(O)CCC(=O)N1CCN(c2nc3ccccc3s2)CC1 | 1.1 | 1.7 | 1.4 | 7.0 | -9.1 | 0.0
O=C(N/N=C/c1ccc([N+](=O)[O-])o1)c1sc2ccccc2c1Cl | 11.5 | 103.5* | 5.7 | 31.8* | -76.7 | /
CC(C)(C)c1ccc(NC(=O)c2ccccc2)c([N+](=O)[O-])c1 | -12.6 | 16.2 | -0.6 | 75.1* | 60.4 | 12.9
C[C@@H]1CN([C@@H](C)CO)C(=O)c2cc(-c3cccc(F)c3)cnc2O[C@H]1CN(C)Cc1ccccc1 | / | / | / | / | / | 1.6
COc1cc(CNc2nc3ccccc3[nH]2)cc(OC)c1OC | 0.5 | / | -21.2 | -0.7 | / | -2.3
CCOc1c2ccc(C(=O)NCCc3cccs3)cc2nn1CC | 0.0 | 12.3 | 3.6 | 31.9* | 62.9 | 45.1*
O=C(c1ccc2c(c1)OCO2)N1CCc2ccccc2C1 | -2.3 | 11.3 | 1.3 | 23.5 | 48.6 | 45.2*
CCc1ccc(C(=O)Nc2cccnc2Oc2ccc(Cl)cc2)cc1 | 2.0 | -10.5 | -14.9 | -0.7 | 4.2 | 1.3
CC(=O)NC12CC3CC(C1)CC(C(=O)Nc1nc4ccc(F)cc4s1)(C3)C2 | -0.1 | 10.7 | -22.2 | 5.8 | 4.9 | 44.7*
O=C1OC(c2ccc(Br)cc2)=N/C1=C\N1CCCCC1 | -3.2 | -10.9 | -5.0 | 8.6 | 123.9* | 52.7*
O=C1COc2ccc(S(=O)(=O)N3CCCC3)cc2N1 | 0.6 | 34.7 | ? | 0.0 | 12.4 | -6.0
CCN=C1SC(C(N)=O)CC(=O)N1CC (stereo unspecified) | 1.0 | -25.7 | 2.9 | -12.4 | -0.4 | 2.4
CCN(CC)c1ccc(/C=N/NC(=O)c2ccc(Br)o2)cc1 | 3.5 | 5.4 | 1.7 | -0.2 | 115.9* | /
Cc1cc(C(=O)COC(=O)c2ccc(O)cc2)c(C)n1CC(F)(F)F | -4.5 | -7.9 | 3.8 | 51.0* | / | 94.9*
CCCn1c(=N)n(CC(=O)c2cccs2)c2ccccc21 | -3.3 | -8.3 | 3.3 | -3.8 | 0.0 | -1.6
Nc1[nH]c(N=NC(=O)c2ccccc2O)c2ccccc12 | -0.9 | 17.1 | 5.4 | 70.8* | 17.4 | /
Cc1ccc(OCc2ccc(Br)cc2)c([N+](=O)[O-])n1 | / | / | / | 60.6* | / | /
CC(C)(C)C(=O)Nc1ccc(C(=O)COC(=O)C2CC2)cc1 | -3.9 | / | 0.1 | 0.6 | 76.3 | 59.8*
CO[C@@H]1CN(C)C(=O)c2cc(NC(=O)Nc3ccccc3)ccc2OC[C@@H](C)NC[C@@H]1C | / | / | / | / | / | 3.5
Cc1cn(CCC(=O)Nc2ccc(N3CCOCC3)cc2)c2ccccc12 | 1.1 | -4.9 | 4.4 | 16.4 | 81.4* | ?
CCCn1c(/C=C/c2ccccc2)nc2ccccc21 | -8.7 | 12.9 | -7.1 | / | 16.9 | 18.2
O=S(=O)(c1cccc2ccccc12)N1CCC2CC1c1cc(-c3ccc4c(c3)OCO4)ccc12 (stereo unspecified) | -1.6 | / | -1.1 | -1.9 | / | -5.6
Cc1nnc(SCc2nc3ccccc3s2)n1N | -2.7 | -11.4 | -4.3 | 7.7 | 19.7 | /
Cc1ccc(NC(=O)c2ccc3c(c2)nnn3C)cc1 | 0.3 | -1.6 | 26.5 | 39.2* | 52.5 | /
CCCCOc1ccc(-c2ncc(Cl)cn2)cc1 | -0.3 | -89.5 | -1.8 | -2.1 | 105.1* | 86.0*
SMILES | Glyco luc inh | PfHsp90 set2 | Vif inh | Wnt act | MITF TRPM1 HTS | esBAF inh
O=C(CCCC(=O)c1ccc(O)cc1)c1ccc(O)cc1 | -8.2 | 12.5 | -2.9 | 55.9* | 98.0* | 29.6
C(=NOCc1ccccc1)c1ccncc1 | -0.9 | -9.6 | 1.2 | 7.6 | 57.2 | 38.5
O/N=C(\Cc1cscn1)c1ccc(O)cc1O | -1.1 | 10.1 | 6.7 | -3.4 | 4.5 | 48.8*
O=Cc1ccc2ccc3cccnc3c2n1 | 3.3 | 6.4 | -3.6 | 1.9 | -7.5 | 7.7
Cc1ccc(Nc2nc(N)nc(CCl)n2)cc1 | 5.7 | 8.7 | -5.4 | 39.1* | / | /
Fc1ccc2nc(N3CCCC3)sc2c1 | -0.9 | / | 5.4 | -0.3 | 156.0* | ?
Cn1c(NC(=O)c2ccccc2F)c(-c2cccs2)c(=O)c2ccccc21 | 0.7 | 24.2 | -0.9 | 33.2* | -2.9 | /
O=C(c1ccc(Br)s1)N1CCCC1 | 2.0 | -6.8 | / | / | 16.8 | 4.5
CSc1ccc(-c2nnn(Cc3ccc(Br)cc3)n2)cc1 | -0.2 | 8.6 | 25.8 | 2.3 | / | 30.8
Cc1cc(C)c2[nH]c(=O)c(CN(Cc3nnnn3C3CCCC3)C3CCCCC3)cc2c1 | 2.6 | 12.8 | 14.7 | / | 7.2 | -0.6
Cc1ccc(-c2cn3c(n2)SCC3)cc1 | -1.4 | 22.9 | 22.8 | 65.2* | 22.9 | 6.6
Cc1c(C(=O)Nc2cccnc2)oc2ccc(Br)cc12 | 12.9 | 1.1 | 0.0 | 0.6 | / | 60.3*
Cc1ccc(C)c(NC(=O)c2ccccc2O)c1 | 0.1 | -18.6 | -2.4 | -1.8 | 46.8 | 33.5
CCOC(=O)c1c(SCC(=O)Nc2nccs2)nc(C)c(C)c1C | -0.2 | 7.0 | -9.7 | 14.1 | 52.0 | 50.1*
COc1ccc2cc(-c3cc(C(=O)OCC(=O)NC4CCS(=O)(=O)C4)c4ccccc4n3)ccc2c1 (stereo unspecified) | -12.2 | -3.7 | 51.8* | / | 9.7 | /
COc1ccc(-c2coc3cc(OC4OC(CO)C(O)C(O)C4O)ccc3c2=O)cc1 (stereo unspecified) | -7.3 | 22.2 | 4.9 | 41.1* | 71.3 | 26.0
O=C(Nc1ccccc1)c1cc(C2CCCN(C(=O)c3cccs3)C2)on1 (stereo unspecified) | -0.7 | / | -0.7 | 34.4* | / | 56.4*
O=C(CCS(=O)(=O)Cc1ccccc1)Nc1nnc(C(F)(F)F)s1 | -4.4 | -21.6 | -8.5 | -1.6 | 15.3 | -2.9
Cc1ccc(NC(=O)C2CCN(C(=O)[C@@H]3Cc4ccccc4CN3)CC2)cc1 | 0.3 | -10.2 | -7.1 | 6.7 | 37.1 | 54.4*
CCCCOC(=O)c1ccc(Nc2ccc([N+](=O)[O-])cn2)cc1 | 1.9 | 4.3 | -1.3 | -0.6 | -3.5 | /
CCOC(=O)[C@]12CCC=C1N(Cc1ccc(Cl)cc1Cl)C(=O)[C@H](CC(=O)N1CCCC1)C2 | / | / | / | -2.0 | / | /
CC(=O)c1ccc(OCc2cc(C(=O)N3CC[C@@H]4CCCC[C@H]4C3)no2)cc1 | -3.0 | -5.0 | -2.0 | 37.2* | 72.7 | 68.6*
CN(C)S(=O)(=O)c1cccc(C(=O)Nc2ccc3c(c2)CCC3)c1 | -10.3 | 5.7 | -13.2 | 24.7 | 47.6 | 10.2
CC1CCN(CCNC(=O)c2ccc3c(=O)n(CCc4ccccc4)c(=O)[nH]c3c2)CC1 | / | / | / | -3.4 | / | /
CC1CCc2c(sc3ncn(N)c(=N)c23)C1 (stereo unspecified) | -2.5 | 3.9 | -1.0 | 5.3 | 11.2 | 8.4
O=C(C1CC1)N1C[C@H]2[C@@H](c3ccccc31)[C@H](CO)N2C(=O)Nc1cccc(F)c1 | / | / | / | / | / | -1.9
CCCC(=O)NC(c1ccc(OC)cc1)c1ccc2cccnc2c1O (stereo unspecified) | -10.4 | / | 2.6 | -2.1 | -71.3 | /
